High-throughput results deposited in PubChem by Center for Chemical Genomics, University of Michigan.
Shown are actives, neighbours in structure and some others; about 0.93% of the full set was active somewhere.
HIV TAR-Tat: HIV-1 TAR-Tat binding disruption; HIV-1 TAR RNA, Tat peptide displacement FRET; hits give high values; z-score (test concentration not listed); actives 0.6% (n = 100,000); active means z-score of 3 or more in at least 2 runs
CDC25B CDK2 inh: human CDC25B-CDK2/CyclinA binding inhibition. z-score (test concentration not listed). actives 0.72% (n = 94,000). P30305+P24941. HTRF CDC25B-CDK2/CyclinA binding, anti-His/anti-Flag; hits give high values; in the data active means z-score above about 3.2
Numbers stand for hits; 0 = inactive; - = not tested or not shown.

SMILES	HIV TAR-Tat	CDC25B CDK2 inh
COc1ccc(O)c(-c2nc3c(c(=O)[nH]2)Cc2c(CO)cnc(C)c2O3)c1	10.8	0
CC1CCN(S(=O)(=O)c2cn(CC(=O)N3CCC(N4CCCCC4)CC3)cn2)CC1	0	-
CCOc1ccc(C2C3=C(Nc4nc(N)[nH]c(=O)c42)c2ccccc2C3=O)cc1 (stereo unspecified)	0	14
COc1cc(C2OC(c3cc(C4CC4)nc4ccccc34)=NN2C(C)=O)ccc1OC(C)=O (stereo unspecified)	0	-
N#CC1=C2SCN(Cc3ccccc3)CN2C(=O)CC1c1ccc2c(c1)OCO2 (stereo unspecified)	0	4
NC(=O)CN1C(=O)C(O)(CC(=O)c2ccc(F)cc2)c2ccccc21 (stereo unspecified)	0	16
CN(C)CCNC(=O)c1ccc(NC2=NC3CS(=O)(=O)CC3S2)cc1 (stereo unspecified)	0	-
COc1ccc(Br)c(OC)c1C(=O)NC(=O)Nc1cc(Cl)cc(Cl)c1	-	0
CCCCN1C(=O)C(O)(CC(=O)c2ccc(C(C)C)cc2)c2ccccc21 (stereo unspecified)	0	0
O=C(O)c1cc(-c2ccc(Br)cc2)nc2n[nH]c(-c3ccc(F)cc3)c12	0	-
CC(=C/C(=O)O)/C(=C\c1cccnc1)C(=O)O	-	0
Cc1cc(C)cc(NC(=O)N2CCSc3ccccc32)c1	0	-
COc1ccc(OC)c(C2CC(=O)N3CN(c4ccc(F)cc4)CSC3=C2C#N)c1 (stereo unspecified)	0	3.97
COc1cc(OC)cc(C(=O)Nc2nc3c(s2)CCc2ccccc2-3)c1	-	0
Cc1nn(-c2ccc(N3CCCCC3)nn2)c(C)c1CCC(=O)NCCCN1CCOCC1	0	-
CC(C)CC(NS(=O)(=O)c1ccc2[nH]c(=O)ccc2c1)C(=O)N1CCCCC1 (stereo unspecified)	0	-
CCCNC(=S)Nc1ccc(Cl)cc1	-	0
O=C(O)c1cnc[nH]1	-	3.86
COc1ccc(Br)cc1C1CC(=O)N2CN(Cc3ccccc3)CSC2=C1C#N (stereo unspecified)	0	3.2
Cc1cccc(N2CSC3=C(C#N)C(c4ccc(C)o4)CC(=O)N3C2)c1 (stereo unspecified)	0	0
COc1cnc(CSc2nc(C)cc(C)n2)cc1OCC(N)=O	0	-
COc1ccc(-c2ccc3c(n2)sc2c(O)cc(=O)[nH]c23)cc1OC	0	0
C#CCn1c2ccccc2c2nc3ccccc3nc21	0	-
Oc1ccc(/C=C/c2ccc(/C=C/c3ccc(O)cc3)c(Br)c2)cc1	-	0
CCCCOc1ccc(S(=O)(=O)N=Nc2c(O)[nH]c3ccc(Br)cc23)cc1	-	0
SMILES	HIV TAR-Tat	CDC25B CDK2 inh
CC1CCCCC1NC(=O)C1(C)Cn2c(cc3occc32)C(=O)N1c1ccc(Cl)cc1 (stereo unspecified)	7.63	-
Cc1cccc(-n2nnc(S(=O)(=O)c3ccc(C)c(C)c3)c2C)c1	0	0
COc1ccc2ccccc2c1C1CC(=O)N2CN(Cc3ccccc3)CSC2=C1C#N (stereo unspecified)	0	5.4
CN(Cc1ccccc1)S(=O)(=O)c1ccc(CN2C(=O)c3cccnc3C2=O)s1	0	-
O=c1cc(CSc2ncn[nH]2)nc2sccn12	0	-
Cc1cccc(OCc2cc(=O)n3nc(-c4ccco4)sc3n2)c1C	35	0
O=C(NCCC1=CCCCC1)C(=O)NCc1n[nH]c(=O)c2ccccc12	0	-
Cc1ccc(-c2n[nH]c3c2C(c2ccc(C)cc2)NC3=O)cc1 (stereo unspecified)	0	-
O=c1ccc(C2CCN(S(=O)(=O)c3ccc(F)cc3)CC2)nn1-c1ccccc1	0	0
CC(C)NC(=O)c1sc(=S)n2c1[nH]c(=O)c1ccc(C(=O)NCCCN3CCCC3=O)cc12	8.54	-
CCc1ccccc1N1CSC2=C(C#N)C(c3ccccc3)CC(=O)N2C1 (stereo unspecified)	0	6.94
COC(=O)c1c(C)oc(C)c1S(=O)(=O)NCCSCc1c(F)cccc1Cl	-	0
CC(C)OCCCNC(=O)c1ccc2c(=O)[nH]c3c(C(=O)NC4CCCC4)sc(=S)n3c2c1	0	-
O=C(CN1C(=O)c2ccccc2S1(=O)=O)Nc1ccc(N2CCCC2)c(Cl)c1	0	0
O=c1cc(-c2ccccc2)nc2nc(-c3ccco3)[nH]n12	6.53	0
CC(Sc1nc2c(c(=O)[nH]1)CCCC2)C(=O)Nc1ccc(Br)cc1 (stereo unspecified)	12.9	0
Cc1cc2n(n1)CCCN2C(=O)CCC(=O)O	0	0
CC(C)(C)C1(O)C(=O)Nc2ccccc21 (stereo unspecified)	0	0
Cc1ccccc1C(=O)Nc1nc(SCc2ccc(Cl)cc2)n[nH]1	-	0
CC(C)OC(=O)c1cnn2c(C(F)(F)F)cc(-c3ccccc3)nc12	0	0
COc1cccc(C(=O)NC(NC(=S)Nc2ccc(Cl)cc2Cl)C(Cl)(Cl)Cl)c1 (stereo unspecified)	-	0
NC1(C(=O)O)CCCCC1	-	0
CCn1nc(C)c(CNC(=O)NCC2CCCO2)c1C (stereo unspecified)	0	-
COc1ccccc1NC(=O)N1c2ccccc2NC2=C(C(=O)CCC2)C1c1cccs1 (stereo unspecified)	0	-
COc1ccc2c(c1)c(=O)oc1cc3oc(C)c(-c4ccccc4)c3cc12	0	0
SMILES	HIV TAR-Tat	CDC25B CDK2 inh
Cc1ccc(-c2n[nH]n3c2nc(=O)c2ccccc23)cc1	0	0
COc1ccc(N2CSC3=C(C#N)C(c4cc(Br)ccc4OC)CC(=O)N3C2)cc1 (stereo unspecified)	0	5.38
CCc1nn2c(=O)cc(COc3ccc(C)c(C)c3)nc2s1	0	0
O=C(CCc1nc2sc3c(c2c(=O)[nH]1)CCCCC3)NC1CCCC1	18	-
COc1ccc2c(c1)Cc1sc(NC(=O)c3ccc(Br)cc3)nc1-2	0	18
CCN(CC)S(=O)(=O)c1ccc2c(c1)N(CC(=O)N1CCCC1)C(=O)C1CCCCN21 (stereo unspecified)	0	-
O=C(CSc1ncnc2c1sc1cccc(F)c12)N1CCCCC1	0	-
O=C1c2ccccc2-c2onc3c(N4CCN(CCO)CC4)cc(NCc4ccco4)c1c23	0	0
Cc1cccc(CSc2nnc(C)n3c2cc2sccc23)c1	0	-
CCn1nc(C)c(CCNS(=O)(=O)c2cccs2)c1C	0	-
CCn1nc(-c2ccccc2Br)nc2c(=O)n(C)c(=O)nc1-2	0	11.5
Fc1ccc(N2COc3cc4c(cc3C2)OCO4)cc1Cl	-	8.61
Cc1nn(-c2ccccc2)c2c1C(=O)CC(C)(C)C2SC#N (stereo unspecified)	-	0
Cc1ccc(OCCn2cc(/C=c3\sc4nc5ccccc5n4c3=O)c3ccccc32)cc1	-	0
Cc1sc2ncn(CC(=O)N3CCCCCC3)c(=O)c2c1S(=O)(=O)N1CCN(C)CC1	-	19.2
O=C(O)CNc1cc(N2CCC(c3ccccc3)CC2)c2noc3c2c1C(=O)c1ccccc1-3	0	5.1
COc1ccc(Br)cc1C1CC(=O)N2CN(c3ccccc3OC)CSC2=C1C#N (stereo unspecified)	0	6.19
CN(C(=O)C1CC(c2ccc(F)cc2)=NO1)c1ccccc1 (stereo unspecified)	0	0
CCOC(=O)c1c(S(=O)(=O)N2CCCC(C(=O)OCC)C2)c(C)n(C)c1C (stereo unspecified)	0	-
O=c1cnnc(Nc2ccc3c(c2)OCCO3)[nH]1	0	0
Oc1cccc(-c2nc(-c3cccs3)c(-c3cccs3)[nH]2)c1	0	19
Cc1ccc(NC(=O)c2nccnc2C(=O)O)cc1	-	0
O=C(O)c1ccc2c(c1)[C@@H]1C=CC[C@@H]1[C@H](c1ccccn1)N2	-	6
CN(C)c1ccc(CC2C(=O)Nc3ccc(Br)cc32)cc1 (stereo unspecified)	0	0
COc1cccc(C2CC(=O)N3CN(Cc4ccco4)CSC3=C2C#N)c1OC (stereo unspecified)	0	3.37
